Several values for one entry are separate records, joined by “and”; a condition that tells them apart may be missing. Equal entries are not always repeated. About 83,000 compounds went through this panel and 20% of them were active in at least one assay; those are over-represented in the sample as a whole.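 Assay: single dose, 48 h. Readout: percent growth (0 = no net growth; negative = cell death). Active: <10.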 Unmarked numbers belong to inactive results. Activity calls are given as the source filed them.

The subject of this experiment is MDA-MB-468 breast. The experiment in a line: NCI-60 one-dose screen, 48 h (100 = growth as untreated, 0 = no growth, -100 = all killed). The note with it: 10 µM unless noted. Here is the method:
Growth inhibition of the MDA-MB-468 human Breast tumor cell line is measured as a screen for anti-cancer activity. Cells are grown in 96 well plates and exposed to the test compound for 48 hours. Compounds are tested at a single concentration, which is 10^-5 M for most compounds. The reported endpoint is percent growth (GI% or GIPRCNT), where numbers from 0 - 100% represent growth inhibition, and numbers from -100% - 0 represent cell death. For example, a value of 40 represents 60% growth inhibition. A value of 0 means no net growth occurred over the course of the experiment. A value of -40 indicates 40% of cells at the beginning of the experiment died by the end of the experiment. A value of -100 means all cells are dead at the end of the experiment.
NCI-60 Human Tumor Cell Lines Screen was performed using the standard one-dose NCI protocol, which is described in more detail at https://dtp.cancer.gov/discovery_development/nci-60/default.htm.
Compounds with GIPRCNT values below 10 were considered active. Activity score was based on GIPRCNT using the following formula: […]
Score is 0 for GIPRCNT values of 100 or above, 50 for GIPRCNT values of 0, and 100 for GIPRCNT values of -100.
On to `CN1CCN(CCCOC(=O)c2c3c(n4ccccc24)C(=O)c2ncccc2C3=O)CC1`, for which the growth is 43.7%.

In the case of `C=C(C)[C@@H]1CC[C@]2(C(=O)N3CCN(C)CC3)CC[C@]3(C)[C@H](CC[C@@H]4[C@@]5(C)CC(=C/c6ccncc6)/C(=N/O)C(C)(C)[C@@H]5CC[C@]43C)[C@@H]12`, the growth was 62.2%.

Turning to `O=C(CCN1CCCC1)Nc1ccc2c(NCCCc3ccccc3)c3ccccc3nc2c1`, the growth was -38.5% (active).

On to `C=CC(=O)Nc1cccc(Oc2nc(Nc3ccc(N4CCN(C)CC4)cc3)nc3ccsc23)c1`, for which the growth was -69.1% (active).

Regarding `COc1ccc(-c2cc(-c3ccc(N(C)C)cc3)n3c(n2)nc2ccccc23)cc1`, the growth is 50.8%.

With `COc1ccc2c(c1)[nH]c(=O)c1c3cc(C)c(C)cc3cn21`, the growth is 7.03% (active).

For the compound `COc1ccc(Nc2ncc(I)c(NCCCNC(=O)C3CCC3)n2)cc1`, the growth was -14.9% (active).

For `CN1CCN(c2nc(-c3cccc4ccccc34)nc3sc4c(c23)CCCCCC4)CC1`, the growth was 77.3%.

For `C=C1C(=O)O[C@H]2[C@H]1CC/C(C(=O)Nc1ccc(OC)c(C(N)=O)c1O)=C\CC[C@@]1(C)O[C@@H]21`, the growth is 20.4%.

For `Cc1ccc(C2CC(c3ccc(Nc4nc(NCCO)nc(Nc5ccc(Cl)cc5)n4)cc3)=Nc3c(N)nc(N)nc3N2)cc1` (stereo not given), the growth is -80% (active).

As for `CC(C)(O)CC(=O)NCCn1ccc2ncnc(Nc3ccc(Oc4cccc(C(F)(F)F)c4)c(Cl)c3)c21`, the growth was -43.8% (active).

Turning to `CC(C)c1[nH]nc2c(NCc3ccc(-c4ccccn4)cc3)nc(SCCN(C)C)nc12`, the growth is -50.1% (active).

On to `COc1ccc(C2c3cccn3-c3ccccc3N2C(C)=O)cc1` (stereo not given), for which the growth is 93.9%.

On to `COc1ccc(Cc2cnc(N)nc2N)cc1OC`, for which the growth is 104%.

`COc1ccc(Nc2nc(N)nc3c2CCc2occc2-3)cc1`: the growth was 101%.

For the compound `Fc1ccc(-c2nnc(/C=C/c3cn(-c4ccccc4)nc3-c3ccccc3)o2)cc1`, the growth was 103%.

`COc1ccc(/C=C/c2nc(N3CCOCC3)c3cc(F)c(F)cc3n2)cc1OC`: the growth was -6.96% (active).

Consider `C#Cc1cccc(Nc2ncnc3cc(OC)c(OCCCCCCC(=O)NO)cc23)c1`, for which the growth is -44.4% (active).

As to `COc1ccc(-c2csc3c2-n2cccc2C3=O)cc1O`, the growth is -5.84% (active).

As to `N/C(=N\C(N)=N\c1nc2ccccc2s1)c1cnccn1`, the growth was -24.8% (active).

Regarding `Nc1cc(F)ccc1[N+](=O)[O-]`, the growth is 100%.

In the case of `Cn1cc(-c2ccc(-c3cn(C)c4ncccc34)[nH]2)c2cccnc21`, the growth was -23.7% (active).

Regarding `CN1CC(c2ccccc2)C(C(=O)c2ccc(Br)cc2)C12C(=O)Nc1ccccc12` (stereo not given), the growth is 106%.

With `N#C/C=C(\c1ccc([N+](=O)[O-])cc1)n1nnc2cc(Cl)c(Cl)cc21`, the growth is -47.4% (active).

Regarding `CCCC1=NNC(=O)C1`, the growth was 115%.

Take `Cn1cc(-c2nc3c(F)cc4[nH]ncc4c3c3c2CCCC3)c(C(F)F)n1`: the growth was 52.9%.

Consider `COc1cc2nc(SCc3cc(OC)c(OC)c(OC)c3)n(-c3ccccc3OC)c(=O)c2cc1OC`, for which the growth was 97.9%.

With `COc1cccc2c1O/C(=C\c1ncc([N+](=O)[O-])n1C)C2=O`, the growth was 19%.

With `Cc1cc(C)c(N)c(Br)c1`, the growth was 104% and 107%.

Consider `CNc1ccc2c(c1)c1ccccc1n2C`, for which the growth was 102%.

Turning to `CC(=O)C(C(C)=O)c1nc2sc3cc(Cl)ccc3n2c(=N)c1C#N`, the growth was 41.7%.

For `Clc1ccc(Sc2nc(NC3CC3)nc(Sc3ccc(Cl)cc3)n2)cc1`, the growth is 91.2%.

Consider `CCN(CC)S(=O)(=O)c1cccc([N+](=O)[O-])c1`, for which the growth is 91.4%.

With `C=CCn1c(C)nc2cc(Nc3nc(Cl)nc4ccccc34)ccc21`, the growth was 83.7%.

For `Cc1ccc(NS(=O)(=O)c2ccc(-c3cnc(C4CC4)o3)cc2)cc1`, the growth is -0.814% (active).

In the case of `O=C(Nc1ccc(CN2CCOCC2)c(C(F)(F)F)c1)c1nc2ccc3[nH]ncc3c2c2c1CCCC2`, the growth is 97.2%.

For the compound `COc1cc(NC(=O)CCSc2nc3ccccc3c(=O)n2CCc2ccccn2)cc(OC)c1OC`, the growth is 91.8%.

Turning to `CCCCC(C#N)C(N)=O` (stereo not given), the growth was 119%.

In the case of `COc1cc(NC2CCCCC2O)c2nc(-c3ccc(Cl)cc3)ccc2c1` (stereo not given), the growth is 98.6% and 62.5%.

For the compound `Cc1ccc(S(=O)(=O)NCCNc2nccc(-c3c(-c4ccc(O)cc4)nc4sccn34)n2)cc1`, the growth is 85.3%.

(Values after PubChem BioAssay (NCI).)
